Most compounds without a hit are left out; they make up all but 21% or so of the library.
CYP2C19 inhib: blocks human cytochrome P450 2C19; inhibition, % at 5 µM; hit rate 21% among 96,000; AID 778; CYP2C19 Supersomes, luciferin-H EGE luminescence, 30 min;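 active = CYP2C19 inhibition above a set limit at 5 µM in the primary screen, cut at about 50% in these data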;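 note: plate controls were negative control wells for no effect and 2.5 mM tranylcypromine positive control for full effect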
MRP resist rev: compounds reversing MRP-mediated drug resistance | H69AR cells + 2 uM doxorubicin, CellTiter-Glo, 72 h | differential viability (reversal), % at 10 µM | hit rate 0.04% among 85,000;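 active = viability drop by adding the cancer drug above about 55%, with treated viability meeting a 40% cutoff, limit read from the data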;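 note: viability without doxorubicin minus viability with 2 µM doxorubicin for each compound; larger differential means the compound sensitizes cells more to doxorubicin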
MRP-1 activ: activates MRP-1 | H69AR cells + doxorubicin, viability rescue, CellTiter-Glo | viability increase, % at 10 µM | hit rate 0.61% among 140,000 | AID 799;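 active = viability gain under doxorubicin at or above a set limit, the compound median plus 3 SD, cut at about 4.7% in these data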;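 note: MRP-1 overexpressing cells given doxorubicin 25 µM after compound pretreatment; 18-22 h compound pretreatment then 72 h with doxorubicin before readout; 0% = doxorubicin-only wells and 100% = vehicle-treated cells without doxorubicin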
CYP2C9 activ: activators of human CYP2C9 | hit rate 1.4% among 96,000 | P11712 | recombinant CYP2C9, luciferin-H conversion, luminescence; stronger effect = higher value; factor 1 = untreated enzyme, 0 = blocked | activation factor at 5 µM;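 active = activation factor of 2 or more for CYP2C9 at a 5 µM dose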;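 note: 0 = sulfaphenazole-blocked wells and 1 = vehicle-only wells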
Target sequence (P11712 whole entry, looked up): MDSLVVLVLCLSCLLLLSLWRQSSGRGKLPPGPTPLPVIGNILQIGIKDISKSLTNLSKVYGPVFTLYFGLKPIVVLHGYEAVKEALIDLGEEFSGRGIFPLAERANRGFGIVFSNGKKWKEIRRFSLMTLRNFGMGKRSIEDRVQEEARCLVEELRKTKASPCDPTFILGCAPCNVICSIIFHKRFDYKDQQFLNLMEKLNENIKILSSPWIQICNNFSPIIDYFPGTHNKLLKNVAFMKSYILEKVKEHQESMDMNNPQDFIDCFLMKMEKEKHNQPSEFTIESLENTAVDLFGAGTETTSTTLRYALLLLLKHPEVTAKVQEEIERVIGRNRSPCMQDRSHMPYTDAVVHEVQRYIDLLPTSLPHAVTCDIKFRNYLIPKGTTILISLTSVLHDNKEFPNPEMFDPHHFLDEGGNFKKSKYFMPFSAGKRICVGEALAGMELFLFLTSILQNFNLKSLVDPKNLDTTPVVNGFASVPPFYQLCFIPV
CYP2C9 inh: blocks human cytochrome P450 2C9. P11712. CYP2C9 Supersomes, luciferin-H conversion, luminescence. inhibition, % at 5 µM. hit rate 20% among 96,000;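 active = blocking of liver enzyme CYP2C9 beyond about 50% at 5 µM, limit read from the data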
CYP2C19 act: cytochrome P450 2C19 (human) activation. P33261. recombinant CYP2C19, luciferin-H EGE luminescence; stronger effect = higher value; 0 = fully inhibited enzyme, 1 = untreated enzyme. activation factor at 5 µM. 96,000 tested, under 10 active;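 active = activation factor of at least 2 at 5 µM in the primary screen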;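 note: 0 = wells with 2.5 mM tranylcypromine and 1 = vehicle-only wells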
Active calls of the source: *; nt = no result given.

SMILES | CYP2C19 inhib | MRP resist rev | MRP-1 activ | CYP2C9 activ | CYP2C9 inh | CYP2C19 act
Cc1ccc(/C=N\NC(=O)Cn2c(C)nc3ccccc32)o1 | 4 | nt | -1 | 0.9 | 10 | 1
COc1cccc(NC(=O)N2CCN(c3cccc(C)c3C)CC2)c1 | 18 | nt | -1 | 2* | -102 | 0.8
COc1cc(NC(=O)C2CCCN2S(=O)(=O)c2cccc3cccnc23)cc(OC)c1OC (stereo not given) | -1 | nt | -5 | 0.2 | 83* | 1
O=C(Nn1nnnc1Nc1ccccc1)C12CC3CC(CC(C3)C1)C2 | 71* | -6 | -2 | 0.7 | 33 | 0.3
CC(=O)NC1C(Oc2ccccc2C)OC2COC(c3ccco3)OC2C1O (stereo not given) | nt | nt | 2 | nt | nt | nt
COc1cc(/C=C2/C(=O)c3cccc([N+](=O)[O-])c3C2=O)c(Br)cc1O | nt | nt | -4 | nt | nt | nt
O=C(CN1CCC(O)(c2ccccc2F)CC1)NCCc1c[nH]c2ccccc12 | 10 | -10 | -4 | 0.2 | 80* | 0.9
Cc1noc(/C=C/N(C)C)c1S(=O)(=O)N1CCCC(C(=O)Nc2ccc3c(c2)OCO3)C1 (stereo not given) | 48 | 10 | 3 | 0.3 | 67* | 0.5
CC(=O)NCCOC(=O)Nc1ccncc1 | 22 | -10 | -1 | 0.4 | 62* | 0.8
COc1ccc(CCNC(=O)CN2C(=O)C3(OCCCO3)c3ccccc32)cc1OC | 59* | -17 | -2 | 0.8 | 22 | 0.4
CC(=O)Oc1ccc(OC(C)=O)c(SCCCCCN2CCOCC2)c1 | 9 | nt | -4 | 1 | -4 | 0.9
CC(=O)Nc1nc(CCC(C)C)cc2c1c(=O)oc1ccccc12 | 14 | 9 | 0 | 0.8 | 16 | 0.9
O=C1[C@H]2[C@@H](C(=O)N1c1cccc3ccccc13)C1(C(=O)c3ccccc3C1=O)N1CCC[C@@H]21 | 38 | -17 | -2 | 0.7 | 26 | 0.6
Cc1cccc(N2CCN(C(=O)Cn3cccc3)CC2)c1C | 79* | 8 | 2 | 0.9 | 6 | 0.2
CC1(C)C2CCC1(C)C1(C2)NC(=O)c2ccccc2O1 (stereo not given) | nt | nt | -1 | nt | nt | nt
Cc1ccc(S(=O)(=O)N(c2nc(N(C)C)nc(N(C)C)n2)n2cnnc2)cc1 | -6 | nt | 0 | 0.5 | 54* | 1.1
COc1ccc(CN(Cc2cccnc2)S(=O)(=O)c2ccc(-n3cnnn3)c(C)c2)cc1OC | 80* | -8 | -2 | 0.1 | 94* | 0.2
Cc1ccc(OCCCn2c(CO)nc3ccccc32)cc1 | 95* | 17 | -2 | 0.5 | 53* | 0
CCN(C(=O)CCS(=O)(=O)c1ccc(Br)cc1)c1ccc2c(c1)OCO2 | 67* | -4 | -1 | 0.9 | 6 | 0.3
COc1cccc(N(C(=O)c2cccs2)c2nc3ccccc3s2)c1 | 5 | 19 | -1 | 0.8 | 21 | 1
CCOc1ccc(-c2nc(C#N)c(N3CCN(Cc4ccccc4)CC3)o2)cc1 | 36 | 1 | 2 | 0.3 | 67* | 0.6
Cn1ncc2nc[nH]c(=O)c21 | 50* | 2 | 0 | 0.6 | 41 | 0.5
CCCCSc1nnc2nc(C)cc(C)n12 | 4 | 8 | -1 | 1.2 | -15 | 1
Cc1ccc(S(=O)(=O)N2Cc3ccccc3CC2C(=O)Nc2cc(C)on2)cc1 (stereo not given) | 83* | -7 | -1 | 0.2 | 85* | 0.2
COc1cc(C)c(/C=C(\C#N)C(=O)Nc2cccc(C)c2)cc1C(C)C | nt | nt | 1 | nt | nt | nt
SMILES | CYP2C19 inhib | MRP resist rev | MRP-1 activ | CYP2C9 activ | CYP2C9 inh | CYP2C19 act
CCN1CCN(c2nc3ccccc3nc2C(C#N)S(=O)(=O)c2ccc(C)cc2)CC1 (stereo not given) | 23 | 12 | -2 | 0.8 | 24 | 0.8
O=C(c1ccco1)N1CCN(c2nc3ccccc3c(=O)n2-c2ccccc2)CC1 | 30 | 5 | -3 | 0.3 | 67* | 0.7
CCC(C)NC(=O)COC(=O)c1ccccc1OCC(=O)Nc1ccc(Br)cc1 (stereo not given) | nt | nt | -4 | nt | nt | nt
COc1ccc(/C=C/C(=O)c2c(O)ccc3c(C)cc(=O)oc23)cc1 | nt | nt | -3 | nt | nt | nt
COc1ccc(C(=O)NC2CC(C)(C)Cc3occc32)cc1 (stereo not given) | nt | nt | 1 | nt | nt | nt
O=C(Nc1ccc2c(c1)OCCO2)c1ccc(Br)c(S(=O)(=O)N2CCOCC2)c1 | 82* | -3 | -1 | 0.5 | 53* | 0.2
COc1ccc(-n2cnnc2SCC(=O)c2cc(C)n(Cc3cccs3)c2C)cc1 | 99* | 7 | 0 | 0.2 | 76* | 0
Cc1ccc(NS(=O)(=O)c2cc(C(=O)N3CCOCC3)ccc2C)cc1 | -2 | 8 | -4 | 1 | 4 | 1
COc1ccccc1NC(=O)c1sc2ncn(Cc3cccc(C)c3)c(=O)c2c1C | 8 | nt | -1 | 1.2 | -20 | 0.9
O=C(NC1CCCC1)c1cccc(Cn2cc([N+](=O)[O-])cn2)c1 | nt | nt | -2 | nt | nt | nt
CC(CN1CCOCC1)OC(=O)c1cccc(Br)c1 (stereo not given) | 60* | -5 | 1 | 1 | -1 | 0.4
Brc1ccc(OCCCN2CCOCC2)cc1 | 78* | 16 | -1 | 1 | 3 | 0.2
O=C(NC(c1ccccc1)c1ccccc1)C1CCCN(S(=O)(=O)c2cnc[nH]2)C1 (stereo not given) | 31 | -9 | -3 | 0.2 | 76* | 0.7
CCn1c(=O)n(CC)c2cc(S(=O)(=O)Nc3c(C)cccc3C)ccc21 | 94* | 4 | -1 | 0.3 | 67* | 0.1
O=C(NNC(=O)c1cccs1)c1ccc(Cl)c(Cl)c1 | nt | nt | 1 | nt | nt | nt
CC1(C)CC(=O)C2=C(C1)N=C1c3ccccc3C(=O)C1C2c1ccc(Cl)cc1 (stereo not given) | 81* | nt | -2 | 0.1 | 92* | 0.2
N=C1C(c2nc3ccccc3c(=O)[nH]2)=C(O)CN1CCc1ccccc1 | 63* | 5 | -4 | 0.4 | 60* | 0.4
COc1cc2cc(C(c3nnnn3C(C)(C)C)N3CCC(C)CC3)c(=O)[nH]c2cc1OC (stereo not given) | 15 | -11 | 0 | 0.7 | 33 | 0.8
Cc1cc(C)nc(SCc2nnc(SCC(=O)NCc3ccco3)n2-c2ccccc2)n1 | 44 | 10 | -2 | 0.4 | 60* | 0.6
Cc1ccccc1CSc1n[nH]c(NS(=O)(=O)c2ccccc2)n1 | 36 | nt | 0 | 0.8 | 18 | 0.6
O=C(NCCCc1ccccc1)c1ccncc1 | 98* | 16 | 1 | 0.1 | 93* | 0
CCOC(=O)CSC1=NC(=O)CS1 | 5 | 18 | -2 | 1 | 4 | 0.9
FC(F)(F)c1nc(N2CCCC2)ncc1-c1nnnn1-c1ccccc1 | 82* | nt | -1 | 0.5 | 52* | 0.2
Cc1nc2ccccn2c1C(=O)NCc1cccnc1 | 49 | -1 | -3 | 0.9 | 9 | 0.5
CCOc1ccc(CCn2c(-c3ccco3)nc3ccccc3c2=O)cc1OCC | 79* | -7 | -3 | 0.8 | 25 | 0.2
SMILES | CYP2C19 inhib | MRP resist rev | MRP-1 activ | CYP2C9 activ | CYP2C9 inh | CYP2C19 act
O=C(Nc1ccccc1Oc1ccccc1)c1ccccc1F | nt | nt | -1 | nt | nt | nt
COc1ccc2[nH]c3c(N4CCN(Cc5ccc6c(c5)OCO6)CC4)ncnc3c2c1 | 58* | -24 | -6 | 0.2 | 82* | 0.4
Cc1c(Cl)c(-c2n[nH]c(=S)n2-c2ccccc2)nn1C | nt | nt | -1 | nt | nt | nt
COc1ccc(N2CCC(CNC(=S)Nc3cccc(OC)c3)C2)cc1 (stereo not given) | nt | nt | -4 | nt | nt | nt
CN(CC(=O)N1CCN(c2ccccn2)CC1)S(=O)(=O)c1ccc(Br)cc1 | 63* | -10 | -3 | 1.4 | -42 | 0.4
CC(=O)c1ccccc1C(=O)NCc1cccnc1 | nt | nt | 0 | nt | nt | nt

Compound activity: PubChem BioAssay, several laboratories
